Assay results reported in article PMC13541613, “GHT-SELEX demonstrates unexpectedly high intrinsic sequence specificity and complex DNA binding of many human transcription factors”.

Molecular target: ZNF721 full-length (Homo sapiens, UniProt Q8TF20-2 1-923)
Assay: HT-SELEX; 20 mM HEPES pH 7, 140 mM KCl, 5 mM NaCl, 1 mM K2HPO4, 2 mM MgSO4, 100 uM EGTA, ZnSO4, 0.1% Tween20; room temperature, 1 h; high values mean tight binding
Conditions: protein: ivt; tags: eGFP (N-terminal); dsDNA, one strand shown
How it was run: (§1)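 Full-length or DNA-binding-domain forms of a tagged transcription factor were produced in HEK293 lysate or cell-free extract and immobilised on beads. Incubation with a randomized 40-base DNA library ran for 1 h at room temperature in HEPES/KCl low-stringency buffer with Tween20, after which bound DNA was washed, heat-eluted, PCR-amplified over successive cycles and Illumina-sequenced. Binding strength is given as the relative k-mer count in selected reads, higher for tighter binding.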

Sequence of ZNF721 full-length (Q8TF20 other isoform, or with tags, fused parts or gaps): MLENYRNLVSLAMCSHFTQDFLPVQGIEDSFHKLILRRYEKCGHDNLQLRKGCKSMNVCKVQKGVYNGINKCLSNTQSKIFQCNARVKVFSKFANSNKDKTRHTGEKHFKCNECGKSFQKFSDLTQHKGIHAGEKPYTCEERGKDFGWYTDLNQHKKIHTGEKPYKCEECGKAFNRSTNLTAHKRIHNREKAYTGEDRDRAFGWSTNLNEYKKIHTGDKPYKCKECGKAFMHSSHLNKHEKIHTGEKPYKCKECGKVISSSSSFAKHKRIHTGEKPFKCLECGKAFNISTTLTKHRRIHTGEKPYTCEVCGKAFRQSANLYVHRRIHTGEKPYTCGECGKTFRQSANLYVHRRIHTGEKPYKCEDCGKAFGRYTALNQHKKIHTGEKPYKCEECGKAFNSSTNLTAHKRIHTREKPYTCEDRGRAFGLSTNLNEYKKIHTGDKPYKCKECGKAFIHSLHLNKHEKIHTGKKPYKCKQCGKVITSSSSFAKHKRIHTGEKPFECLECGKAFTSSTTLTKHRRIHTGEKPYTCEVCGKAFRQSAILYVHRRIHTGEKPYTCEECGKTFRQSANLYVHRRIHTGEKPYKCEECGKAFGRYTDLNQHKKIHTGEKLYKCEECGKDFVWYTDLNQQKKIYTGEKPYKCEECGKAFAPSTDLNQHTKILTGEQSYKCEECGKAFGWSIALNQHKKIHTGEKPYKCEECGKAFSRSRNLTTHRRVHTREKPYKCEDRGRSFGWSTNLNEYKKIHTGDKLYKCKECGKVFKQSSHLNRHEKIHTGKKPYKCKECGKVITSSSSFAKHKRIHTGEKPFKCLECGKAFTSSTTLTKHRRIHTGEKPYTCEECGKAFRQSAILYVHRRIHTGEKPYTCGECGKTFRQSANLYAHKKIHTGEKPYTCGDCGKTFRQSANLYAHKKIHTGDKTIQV

Sequence | binding signal [relative 10-mer count]
CCTCCCCCCA | 0.18
CTCCCACCAC | 0.11
CACCGCCACC | 0.117
CACCCACCCC | 0.325
CAGCATACCC | 0.596
ACCACCCCAC | 0.201
CACCCACCTC | 0.109
ACACCCACCC | 0.171
CCCGACCCCA | 0.112
CACCCCCTCC | 0.159
CCCCCTCCAC | 0.179
CCACACCCAC | 0.128
CCCCTCCGCC | 0.167
CCGCCACCAC | 0.106
ACCGCCACCC | 0.111
ACCCCCAACC | 0.12
AAAAACAAGC | 0.123
ACCCACCTCC | 0.125
CTCCCCACCC | 0.198
CCCTCCACCA | 0.109

Sequence | binding signal [relative 10-mer count]
CGCCCACCAC | 0.138
CCGCCACCCA | 0.107
CACCCGCCCA | 0.103
CACCACCGCC | 0.103
CACACCCCCC | 0.146
CCCTCCTCCC | 0.179
CCACCACCCA | 0.222
CCACGCCACC | 0.105
CGCCCCGCCC | 0.139
CACCACCCCC | 0.276
AGGGGGGGTG | 0.108
CACCCCAACC | 0.142
CCCCGCCCGC | 0.115
CCCCACACCC | 0.274
CACCCTCCCC | 0.212
CGCCCACCCC | 0.23
CCTCCACCCC | 0.263
GACCCACCCC | 0.124
CCCACCTACC | 0.111
CAAAACAGCA | 0.21

Molecular target: ZNF721 DBD1 (Homo sapiens, UniProt Q8TF20-2 29-461)
Assay: as above
Conditions: protein: ivt; tags: eGFP (N-terminal); dsDNA, one strand shown
How it was run: as §1

Sequence of ZNF721 DBD1 (Q8TF20 17-449): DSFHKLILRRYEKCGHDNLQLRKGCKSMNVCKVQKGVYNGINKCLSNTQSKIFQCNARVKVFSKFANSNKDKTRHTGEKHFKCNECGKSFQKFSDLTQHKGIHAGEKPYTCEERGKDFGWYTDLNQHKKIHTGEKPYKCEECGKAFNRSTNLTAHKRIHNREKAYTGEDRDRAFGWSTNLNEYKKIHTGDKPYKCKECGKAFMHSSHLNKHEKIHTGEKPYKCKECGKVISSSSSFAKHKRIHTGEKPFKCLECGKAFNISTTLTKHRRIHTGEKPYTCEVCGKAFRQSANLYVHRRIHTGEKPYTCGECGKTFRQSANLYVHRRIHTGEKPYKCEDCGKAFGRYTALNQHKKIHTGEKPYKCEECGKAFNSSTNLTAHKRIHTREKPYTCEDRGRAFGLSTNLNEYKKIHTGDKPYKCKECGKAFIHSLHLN

Sequence | binding signal [relative 10-mer count]
CCTCCCCCCA | 0.00761
CTCCCACCAC | 0.00752
CACCGCCACC | 0.00339
CACCCACCCC | 0.0153
CAGCATACCC | 0.00271
ACCACCCCAC | 0.0072
CACCCACCTC | 0.00518
ACACCCACCC | 0.0105
CCCGACCCCA | 0.00399
CACCCCCTCC | 0.00899
CCCCCTCCAC | 0.00908
CCACACCCAC | 0.00605
CCCCTCCGCC | 0.00766
CCGCCACCAC | 0.00417
ACCGCCACCC | 0.00335
ACCCCCAACC | 0.00468
AAAAACAAGC | 0.0116
ACCCACCTCC | 0.00505
CTCCCCACCC | 0.00936
CCCTCCACCA | 0.00436

Sequence | binding signal [relative 10-mer count]
CGCCCACCAC | 0.00569
CCGCCACCCA | 0.00523
CACCCGCCCA | 0.00358
CACCACCGCC | 0.00454
CACACCCCCC | 0.00514
CCCTCCTCCC | 0.00927
CCACCACCCA | 0.0105
CCACGCCACC | 0.00353
CGCCCCGCCC | 0.00555
CACCACCCCC | 0.0117
AGGGGGGGTG | 0.00422
CACCCCAACC | 0.0061
CCCCGCCCGC | 0.00417
CCCCACACCC | 0.01
CACCCTCCCC | 0.00945
CGCCCACCCC | 0.00913
CCTCCACCCC | 0.0117
GACCCACCCC | 0.00427
CCCACCTACC | 0.00573
CAAAACAGCA | 0.00119
